Over roughly 16,000 sequences, “rpm ratio (pull-down/input)” has its median near 0.94; the highest 2% begin near 1.7. What follows is part of a selection rich in the highest values, with near analogues and random picks from the rest.

The target of this assay is T1, MBP-FoxP1dN (Mus musculus, UniProt P58462 326-579).
T1 sequence: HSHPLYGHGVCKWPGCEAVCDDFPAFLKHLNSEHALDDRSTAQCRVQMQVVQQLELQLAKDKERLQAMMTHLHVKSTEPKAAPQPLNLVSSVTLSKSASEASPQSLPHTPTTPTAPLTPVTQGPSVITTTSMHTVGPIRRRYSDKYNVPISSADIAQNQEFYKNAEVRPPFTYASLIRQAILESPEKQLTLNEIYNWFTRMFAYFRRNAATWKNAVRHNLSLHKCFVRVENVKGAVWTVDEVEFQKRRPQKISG
Kind of assay: PD-seq (MBP pull-down with sequencing); 20 mM Tris-HCl pH 7.5, 100 mM NaCl, 1.5 mM MgCl2, 0.4 uM protein, 0.1 uM dsDNA library, 30 min, room temperature, amylose pull-down; high values mean tight binding. Particulars: protein: recombinant; tags: His6-MBP; chain copies: 2; dsDNA, one strand shown. Summed up: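 Binding is reads-per-million enrichment of pull-down over input, with replicates pooled. It comes from 30 min room-temperature incubation in Tris pH 7.5 buffer with NaCl and MgCl2 of 0.4 µM His6-MBP-tagged, N-terminally truncated mouse FoxP3 or FoxP1 fragment from E. coli with 0.1 µM Klenow-filled degenerate double-stranded DNA library, followed by amylose resin capture, three washes and Illumina sequencing of the released DNA.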
As for “GATGATTGTTCTCCCAGCTGATGAATTAAACAAATCGAGTAAACAAATTTTCCTAATCTTTCTGTTCAAGCGCCATCTAC”, the binding signal was 2.02 RPM ratio (pull-down/input).
Regarding “GATGATTGTTCTCCCAGCTGATGAATTTCCGAGATCGAGTAAACAAATTTTCCTAATCTTTCTGTTCAAGCGCCATCTAC”, the binding signal is 0.797 RPM ratio (pull-down/input).
As to “GATGATTGTTCTCCCAGCTGATGAATTCCTTGTGTCGAGTAAACAAATTTTCCTAATCTTTCTGTTCAAGCGCCATCTAC”, the binding signal was 0.961 RPM ratio (pull-down/input).
With “GATGATTGTTCTCCCAGCTGATGAATTCCACCACTCGAGTAAACAAATTTTCCTAATCTTTCTGTTCAAGCGCCATCTAC”, the binding signal was 0.844 RPM ratio (pull-down/input).
Consider “GATGATTGTTCTCCCAGCTGATGAATTGTTGGTGTCGAGTAAACAAATTTTCCTAATCTTTCTGTTCAAGCGCCATCTAC”, for which the binding signal was 1.8 RPM ratio (pull-down/input).
Consider “GATGATTGTTCTCCCAGCTGATGAATTCATATTTTCGAGTAAACAAATTTTCCTAATCTTTCTGTTCAAGCGCCATCTAC”, for which the binding signal is 1.74 RPM ratio (pull-down/input).
As for “GATGATTGTTCTCCCAGCTGATGAATTACTAATGTCGAGTAAACAAATTTTCCTAATCTTTCTGTTCAAGCGCCATCTAC”, the binding signal was 1.28 RPM ratio (pull-down/input).
“GATGATTGTTCTCCCAGCTGATGAATTATTGATTTCGAGTAAACAAATTTTCCTAATCTTTCTGTTCAAGCGCCATCTAC”: the binding signal is 1.72 RPM ratio (pull-down/input).
Take “GATGATTGTTCTCCCAGCTGATGAATTCCTTTATTCGAGTAAACAAATTTTCCTAATCTTTCTGTTCAAGCGCCATCTAC”: the binding signal was 0.944 RPM ratio (pull-down/input).
In the case of “GATGATTGTTCTCCCAGCTGATGAATTAGTGTGTTCGAGTAAACAAATTTTCCTAATCTTTCTGTTCAAGCGCCATCTAC”, the binding signal is 1.35 RPM ratio (pull-down/input).
In the case of “GATGATTGTTCTCCCAGCTGATGAATTTGCAAAATCGAGTAAACAAATTTTCCTAATCTTTCTGTTCAAGCGCCATCTAC”, the binding signal is 1.13 RPM ratio (pull-down/input).
“GATGATTGTTCTCCCAGCTGATGAATTGAACGTTTCGAGTAAACAAATTTTCCTAATCTTTCTGTTCAAGCGCCATCTAC”: the binding signal is 0.869 RPM ratio (pull-down/input).
To “GATGATTGTTCTCCCAGCTGATGAATTGGCACAATCGAGTAAACAAATTTTCCTAATCTTTCTGTTCAAGCGCCATCTAC” belongs 1.34 RPM ratio (pull-down/input); to “GATGATTGTTCTCCCAGCTGATGAATTATTTCTATCGAGTAAACAAATTTTCCTAATCTTTCTGTTCAAGCGCCATCTAC”, 1.13 RPM ratio (pull-down/input).
To “GATGATTGTTCTCCCAGCTGATGAATTATTTATGTCGAGTAAACAAATTTTCCTAATCTTTCTGTTCAAGCGCCATCTAC” belongs 1.83 RPM ratio (pull-down/input); to “GATGATTGTTCTCCCAGCTGATGAATTATGATATTCGAGTAAACAAATTTTCCTAATCTTTCTGTTCAAGCGCCATCTAC”, 1.24 RPM ratio (pull-down/input).
As to “GATGATTGTTCTCCCAGCTGATGAATTACTATTTTCGAGTAAACAAATTTTCCTAATCTTTCTGTTCAAGCGCCATCTAC”, the binding signal was 2.29 RPM ratio (pull-down/input).
As to “GATGATTGTTCTCCCAGCTGATGAATTGCGTGCCTCGAGTAAACAAATTTTCCTAATCTTTCTGTTCAAGCGCCATCTAC”, the binding signal is 1.09 RPM ratio (pull-down/input).
Regarding “GATGATTGTTCTCCCAGCTGATGAATTTTAGGGATCGAGTAAACAAATTTTCCTAATCTTTCTGTTCAAGCGCCATCTAC”, the binding signal is 0.823 RPM ratio (pull-down/input).
For the sequence “GATGATTGTTCTCCCAGCTGATGAATTTGTGTTGTCGAGTAAACAAATTTTCCTAATCTTTCTGTTCAAGCGCCATCTAC”, the binding signal was 2.64 RPM ratio (pull-down/input).
Take “GATGATTGTTCTCCCAGCTGATGAATTTCCTATTTCGAGTAAACAAATTTTCCTAATCTTTCTGTTCAAGCGCCATCTAC”: the binding signal is 0.887 RPM ratio (pull-down/input).
Turning to “GATGATTGTTCTCCCAGCTGATGAATTGTGTTGATCGAGTAAACAAATTTTCCTAATCTTTCTGTTCAAGCGCCATCTAC”, the binding signal is 2.46 RPM ratio (pull-down/input).
Then “GATGATTGTTCTCCCAGCTGATGAATTGAGGTAGTCGAGTAAACAAATTTTCCTAATCTTTCTGTTCAAGCGCCATCTAC”, with 0.86 RPM ratio (pull-down/input); and “GATGATTGTTCTCCCAGCTGATGAATTTCTGTGATCGAGTAAACAAATTTTCCTAATCTTTCTGTTCAAGCGCCATCTAC”, with 1.02 RPM ratio (pull-down/input); and “GATGATTGTTCTCCCAGCTGATGAATTTCATGTTTCGAGTAAACAAATTTTCCTAATCTTTCTGTTCAAGCGCCATCTAC”, with 0.998 RPM ratio (pull-down/input).
As to “GATGATTGTTCTCCCAGCTGATGAATTGTATTCTTCGAGTAAACAAATTTTCCTAATCTTTCTGTTCAAGCGCCATCTAC”, the binding signal was 1.26 RPM ratio (pull-down/input).
For the sequence “GATGATTGTTCTCCCAGCTGATGAATTAGTCCTCTCGAGTAAACAAATTTTCCTAATCTTTCTGTTCAAGCGCCATCTAC”, the binding signal was 0.936 RPM ratio (pull-down/input).
For “GATGATTGTTCTCCCAGCTGATGAATTCTTATGTTCGAGTAAACAAATTTTCCTAATCTTTCTGTTCAAGCGCCATCTAC”, the binding signal was 1.21 RPM ratio (pull-down/input).
Regarding “GATGATTGTTCTCCCAGCTGATGAATTCGGAGCATCGAGTAAACAAATTTTCCTAATCTTTCTGTTCAAGCGCCATCTAC”, the binding signal is 1 RPM ratio (pull-down/input).
To “GATGATTGTTCTCCCAGCTGATGAATTTATTTCATCGAGTAAACAAATTTTCCTAATCTTTCTGTTCAAGCGCCATCTAC” belongs 1.16 RPM ratio (pull-down/input).
In the case of “GATGATTGTTCTCCCAGCTGATGAATTAAAGAGTTCGAGTAAACAAATTTTCCTAATCTTTCTGTTCAAGCGCCATCTAC”, the binding signal was 0.941 RPM ratio (pull-down/input).
Regarding “GATGATTGTTCTCCCAGCTGATGAATTTTTTTGTTCGAGTAAACAAATTTTCCTAATCTTTCTGTTCAAGCGCCATCTAC”, the binding signal was 0.971 RPM ratio (pull-down/input).

The values above are taken from paper PMC12820563, “FoxP3 forms a head-to-head dimer in vivo and stabilizes its multimerization on adjacent microsatellites”.
